Drawing on ChEMBL document CHEMBL4513216, “Probing the Open Global Health Chemical Diversity Library for Multistage-Active Starting Points for Next-Generation Antimalarials” (ACS Infect Dis, 2020), this text covers INHIBITION for 104 compounds.

Hit rate of the full screen: of about 65,000 compounds, about 2,100 (3.2%) showed an effect of 50% or more. The median lay at about -52%. The full list was thinned out, with strong results kept by preference.

This assay deals with Plasmodium falciparum. The assay is described as follows: Screen against P. falciparum Asexual Blood Stage (ABS), at 5uM. Type of assay: functional, Dd2. The following applies: tested at 5 uM.
Consider `Cc1ccc(CN2CCCC3(CCCN3S(C)(=O)=O)C2)s1` (centres undefined), for which the INHIBITION is recorded as -71.7%. Then `Cc1cnn(CC2CCCN2Cc2nccn2CC(F)(F)F)c1` (centres undefined), with -0.234%; and `CC(C)(CNc1c(C#N)cnc2ccc(Cl)cc12)C(N)=O`, with 11.4%. Then `CNS(=O)(=O)c1cccc(C(C)NCc2cccc(OC)c2)c1` (centres undefined), with 3.75%; and `Cc1nn(C)c(N2CCOCC2)c1CNCc1nccs1`, with -58.2%; and `COCCN(CC1CCCN(C2Cc3ccccc3C2)C1)C(=O)CO` (centres undefined), with 59.9%. Then `Cc1oc(C)c(C(=O)NCc2ccccn2)c1C`, with -148%; and `Cc1cc(C)c2cc(CNCC3CCCO3)c3nn(C)c(=O)n3c2c1` (centres undefined), with 7.98%. With `CC(C)NC(=O)C1(Cc2ccccc2-c2cccs2)CCNC1` (centres undefined), the INHIBITION was found to be 68.3%. Then `Cc1cc(NC(=O)NCc2ccncc2)ccc1OC(C)C`, with -62%; and `N#CCCCOc1cccnc1NC(=O)Cc1ccccc1F`, with -150%.

For the compound `Cc1cc(C(=O)N2CCCC(n3cncn3)C2)nn1C` (centres undefined), the INHIBITION was -8.41%.

As for `Cc1ccccc1CN1CCC(NCC2CNc3ccnn3C2)CC1` (centres undefined), the INHIBITION is given as 67.1%. For the compound `CCOCC1CN(C(=O)c2cccn2C)Cc2cnn(CC3CC3)c21` (centres undefined), the INHIBITION turned out to be 57.8%. Then `Cc1ccc(N2CC3(COCCN(Cc4ccccn4)C3)OCC2=O)s1` (centres undefined), with -89.9%. With `Cc1noc(CN(C)CC2CCCN(CCc3ccc(Cl)cc3)C2)n1` (centres undefined), the INHIBITION is given as -72.6%.

Take `Cc1ccc(C(=O)N2CCC(Oc3ccc(C)c(C)c3)CC2)c(=O)[nH]1`: the INHIBITION was -19.9%.

For `c1cc(C2CCN(c3ncnc4c3CCNCC4)CC2)ccn1`, the INHIBITION is given as 27.2%. On to `COc1ccc(OC)c(CNCc2c(C(C)C)nn(C)c2N(C)C)c1`, for which the INHIBITION came to 69.3%. Then `O=C(CCn1cccn1)N1CCN(CC(F)F)CC1`, with -177%. Then `CCCn1cc(NC(=O)c2ccc(S(=O)(=O)CC)cc2)ccc1=O`, with -1.56%; and `CC(=O)N1CC2(CCCN(Cc3ccc(Cl)cc3)C2)Cc2ccccc21` (centres undefined), with -0.688%. Then `O=c1[nH]c(-c2ccncc2)ncc1-c1ccnc(NC2CCCCC2)n1`, with -61.7%; and `CC(=O)N1CCC[C@@H](NCc2c[nH]c3ccccc23)[C@@H]1c1ccc(C)s1`, with 14.4%; and `Cc1[nH]c2ccccc2c1CCNc1ncnc2c1CCNCC2`, with -68.4%. In the case of `O=S1(=O)NC(c2ccnc(N3CCOCC3)n2)=Nc2ccccc21`, the INHIBITION is listed as -15.8%. Then `CC(C)c1cc(C(=O)NCCCN(C)C)nc(N2CCCC2)n1`, with 52.7%; and `CCN1CCOC(CNCc2ccccc2OCC(=O)N(C)C)C1` (centres undefined), with -19.5%; and `COc1cc(F)ccc1-c1cc(CO)ccn1`, with -92%. Regarding `CC(C)(C(=O)NCC1CCN(Cc2cccnc2)C1)c1ccccc1` (centres undefined), the INHIBITION stood at 53.2%.

For the compound `O=C(CCc1nnc2ccccn2c1=O)NCc1ccc2c(c1)OCO2`, the INHIBITION is on record as -108%. Then `COCCNc1cccc(C2CCCN2)n1` (centres undefined), with -86.4%; and `CC1COC2(CCN(C(=O)Cc3ccncc3)CC2)C1` (centres undefined), with -78.3%; and `CC(C)Oc1ccccc1-c1cc(CN)ccc1F`, with 60.3%. Then `O=C(c1cccnc1)N1CCCC1c1cc[nH]n1` (centres undefined), with -66.5%; and `CSc1nccc(N2CCC(NCc3ccc4c(c3)OCO4)CC2)n1`, with 51.4%. Then `Cn1ccnc1CN1CCC(F)(F)C2(CCN(c3cnccn3)C2)C1` (centres undefined), with -1.72%; and `O=C(NCCC1=CCCCC1)NC1CCCc2c1cnn2CCO` (centres undefined), with -134%; and `Cn1cnnc1C1CCN(C(=O)c2cc3c(s2)CCCC3)CC1`, with -21.6%.

As for `COc1cc(Cl)c(CN2CCC(C(N)=O)C2)cc1Cl` (centres undefined), the INHIBITION is on record as 7.24%.

Take `Cc1cc(N2CCN(C(=O)c3cc(Cl)c[nH]3)CC2)nc(C)n1`: the INHIBITION amounted to -19.7%. Then `Cc1cc2n(n1)CC(CNCc1ccc(Oc3ccccc3)nc1)CN2` (centres undefined), with 58.9%; and `O=C(NCC1CC1)C1CCC2(CCN(C(=O)c3cnccn3)CC2)O1` (centres undefined), with -40.1%; and `Cc1nnc(C2CCN(C(=O)c3ccc4nccnc4c3)CC2)s1`, with -22.7%.

With `NC(=O)C1(CCCc2ccccn2)CCCN(Cc2ccncc2)C1` (centres undefined), the INHIBITION is on record as -123%. Then `Nc1ncc(-c2ccc(Cl)cc2)c(C2CCCNC2)n1` (centres undefined), with 48.9%.

Consider `CCc1c(C)nc2cc(C3CCN(Cc4cccc(F)c4)C3)nn2c1O` (centres undefined), for which the INHIBITION is 5.05%. `COc1ccc(C(NCc2cccc(C#N)c2)C2CC2)cc1` (centres undefined): the INHIBITION was 48.3%.

Consider `CN(C)c1nc2c(c(N3CCc4ccccc4C3)n1)CCNC2`, for which the INHIBITION was 31.4%. As for `O=C(Cc1ccc2c(c1)OCC2)Nc1nc[nH]n1`, the INHIBITION is recorded as -116%.

For `O=C(NCC1CCS(=O)(=O)C1)c1ccco1` (centres undefined), the INHIBITION is -48%. In the case of `CCCn1cc(NC(=O)c2cccnc2O)ccc1=O`, the INHIBITION is listed as -8.23%.

For `CC(C)OCCN1CCC(Nc2ncccn2)CC1`, the INHIBITION was -102%.

In the case of `CCCN(C(=O)c1ccccn1)c1nc2c(s1)CCc1c-2cnn1C`, the INHIBITION is 38.1%. Then `CCn1cc(CNC(=O)CCn2ncc3c(Cl)cccc32)cn1`, with -21.7%.

Regarding `O=C(c1ccco1)N1CCC12CCN(c1ncc(F)cn1)CC2`, the INHIBITION is listed as -79.7%. Then `Cc1ccc(C(F)(F)F)cc1C(=O)N[C@H]1CN(CCO)C[C@@H]1C1CC1`, with 63.9%; and `Cc1nc(Oc2ccccc2Cl)sc1C(=O)O`, with -103%. Then `CN(C)CCN(Cc1ccc(Cl)cc1)C(=O)c1cnccn1`, with 35.1%; and `CNc1nccnc1C1CN(C(=O)c2c[nH]cn2)CCO1` (centres undefined), with -87.7%. `Cc1cc2[nH]c(=O)oc2cc1S(=O)(=O)N1C[C@@H](N(C)C)[C@H](C(C)C)C1`: the INHIBITION amounted to -101%. Then `CCN(CC1CN(Cc2ccn(C(C)C)n2)CCO1)c1cccnn1` (centres undefined), with -94%. Then `COc1cccc(-c2cc(CN)ccc2F)c1F`, with -77.3%; and `O=C(c1cccc(F)c1Cl)N(CCO)CC1CC1`, with 9.7%. Then `CC(C)(O)CSCCNCc1ccc(Cl)c2cccnc12`, with 67.7%; and `CN1CCCC(c2nccnc2-c2cccc(Cl)c2)C1` (centres undefined), with 45.1%. As for `COc1c(CNCc2ccnc(N3CCCCC3)c2)c(C)nn1C`, the INHIBITION came to -15.8%. Then `CC(C)Oc1ncnc2c1CCN(Cc1ccco1)CC2`, with 61.2%. Take `CCCN1CCC(CNC(=O)C2(c3ccccc3)CCC2)C1` (centres undefined): the INHIBITION worked out at 66.3%. Then `Cc1csc2c(N3CCC(NCCCC4CCOC4)CC3)ncnc12` (centres undefined), with -85.3%; and `COc1ccc2c(c1)C(NCCc1ccccn1)CCCO2` (centres undefined), with 57.6%. Then `CCOCC(O)CN1CCN(C(=O)C2CCCCC2)CC1` (centres undefined), with -108%. Take `O=C(Nc1cccc(N2CCOCC2)c1)N[C@H](CO)c1ccccc1`: the INHIBITION was -104%. As to `Cc1c(Cl)c(CN2CCCC2Cn2cncn2)nc2ccccc12` (centres undefined), the INHIBITION is 16.2%. Then `Cc1cccc(-c2noc(CN3CCOC(Cn4cccn4)C3)n2)c1` (centres undefined), with 51.2%. Then `O=S(=O)(NCCc1ccccc1F)N1CCOCC1`, with -122%; and `CN(C)C(=O)c1ccc(C2CCCN2C(=O)c2cccc3c2OCC3)s1` (centres undefined), with -53.8%. Then `CC1CCN(C(=O)CN2CC(c3nc(C4CC4)no3)C2)CC1`, with -20.1%; and `COCCOc1ccc(CNc2nc3ccccc3nc2N)cn1`, with -49.5%; and `NCC1CCCCN1C(=O)Cc1ccc(F)c(F)c1` (centres undefined), with 9.77%. On to `Cc1[nH]c2ccccc2c1-c1ccnc(N[C@@H](CO)C(C)C)n1`, for which the INHIBITION is listed as -9.36%. Then `O=C1OCCN1CC(=O)N1C[C@@H]2CC[C@H]1CN(Cc1cscn1)C2`, with -150%; and `Clc1ccc(C2(NCc3noc(C4CC4)n3)CCOCC2)cc1`, with 3.57%.

`CC(CN1CCCC1=O)NC(=O)c1ccc(C(F)(F)F)[nH]c1=O` (centres undefined): the INHIBITION stood at -73.3%. Then `O=C(c1ncoc1C1CC1)N1CCCN(CCCc2ccccc2)CC1`, with 69.7%. Then `Brc1cc2c(cc1CN1CCC(N3CCCCC3)CC1)OCCO2`, with 61.5%. Then `Cc1c(Cc2ccccc2)c(O)nc2nc(N3CCOCC3)nn12`, with -56.2%; and `COCCCn1ccc(NC(=O)NCCCn2ccnc2)n1`, with -58.9%.

For `O=C(N[C@@H]1CCCNC1)C1(Oc2ccc(Cl)cc2)CCNCC1`, the INHIBITION is on record as -14.3%. Then `Cc1cc(NC(=O)CN2CCCC(Cn3nc(C)nc3C)C2)n(C)n1` (centres undefined), with 54.5%.

For `CC1CCCN(CCCNC(=O)c2ccc(N(C)S(C)(=O)=O)cc2Cl)C1` (centres undefined), the INHIBITION is -129%.

On to `CN(C)c1nc(N)nc(CN2CCCC2c2ccsc2)n1` (centres undefined), for which the INHIBITION worked out at 26.9%. Then `CC(C)c1nn(C)c(N(C)C)c1CNCc1ccccc1CO`, with 44.8%. Then `CCNC(=O)C1(Cc2ccc(-c3ccccc3)cc2)CCCNC1` (centres undefined), with 27.7%; and `CCc1[nH]c2c(CNc3cnccn3)cc(F)cc2c1C`, with -64.1%. Then `COc1ccccc1C1(CNCc2cccc(C#N)c2)CCOCC1`, with 66.9%; and `Cc1ccc(CN2C[C@@H]3CN(CC4CCOCC4)CCO[C@@H]3C2)s1`, with -95.1%.

`COCCN1CCCC12CCN(Cc1cncn1C)CC2`: the INHIBITION is reported as -12.2%. Then `CN(C)CC1CSCCCN1C(=O)c1ccc(-n2cccc2)cc1` (centres undefined), with 63%; and `CC(C)c1cc(C(=O)NCCc2nc3c(s2)CCC3)n(C)n1`, with -63.4%. As to `CCc1ccc(S(=O)(=O)N2CCN(CCn3ccnc3)CC2)cc1`, the INHIBITION is listed as -45.4%. Then `CCN(C)S(=O)(=O)NCC1CCN(Cc2ccccc2C)CC1`, with 11.6%; and `Cc1nc(CN2CCc3nc(N4CCCC4)nc(NC(C)C)c3C2)cs1`, with 57.3%.

In the case of `Cc1ccccc1N1CCCN(C(=O)CC2CN(C(C)C)CCO2)CC1` (centres undefined), the INHIBITION is 11.3%.
